About 8,800 targets were measured; listed, in parts, are those with a hit and a random draw of the rest. About 0.5% of all pairs of compound and target were hits.
Experiments:
Experiment in all cases: log2 fold change, soluble protein after heating vs DMSO (PISA); higher = thermal stabilisation; K562 lysate, 10 uM; active = over 0.2 and 3.5 SD of the protein, either way, in both replicates (recomputed)
[1] = compound: C1=CC=C(C=C1)[C@H](COC2=CC3=C(C=C2)NC(=O)N3)NC(=O)C4=CC=CN(C4=O)CC5=CC(=C(C=C5)F)F
Summary of the method: (§1)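 Pellets of K562 cells were dounce-homogenised in PBS pH 7.4 with 1 mM MgCl2, and the crude extract was held at 1 mg/mL protein for a 30 min treatment with 10 μM compound. Aliquots were heated for 3 min over 48°C-58°C and pooled before NP-40 was added to 0.5% at 4°C. The supernatant from 21,000xg for 90 min was quantified by TMTpro 16plex LC-MS/MS with channel sums equalised. Values are reported from duplicates as log-two fold change in thermal stability relative to solvent controls.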

[2] = compound: CC1=C(SC2=C1C(=N[C@H](C3=NN=C(N32)C)CC(=O)N)C4=CC=C(C=C4)Cl)C
Summary of the method: as §1

[3] = compound: CC1=C2C(=CC=C1)N=C(N(C2=O)C3=CC=CC=C3C)CN4C=NC5=C(N=CN=C54)N
Summary of the method: as §1

[4] = compound: Cc1sc2c(c1C)C(c1ccc(Cl)cc1)=N[C@@H](CC(=O)OC(C)(C)C)c1nnc(C)n1-2
Summary of the method: as §1

[5] = compound: c1ccc([C@@H]2C[C@H]2NC2CCNCC2)cc1
Summary of the method: as §1

Measured: log2 fold change

USP16 (UniProt Q9Y5T5)
inactive: [1] 0.047 | [2] -0.015 | [3] 0.011 | [4] 0.038 | [5] -0.002

UNC13D (UniProt Q70J99)
inactive: [1] -0.032 | [2] 0.067 | [3] 0.044 | [4] 0.025 | [5] 0.024

YWHAQ (UniProt P27348)
Chain of UniProt P27348 (P27348 whole entry, looked up): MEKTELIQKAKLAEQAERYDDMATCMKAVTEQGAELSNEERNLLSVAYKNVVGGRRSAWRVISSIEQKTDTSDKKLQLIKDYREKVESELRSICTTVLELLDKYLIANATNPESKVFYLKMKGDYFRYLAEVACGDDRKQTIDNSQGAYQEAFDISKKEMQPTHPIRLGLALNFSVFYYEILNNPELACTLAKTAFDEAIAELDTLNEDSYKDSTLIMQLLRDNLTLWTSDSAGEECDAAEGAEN
inactive: [1] 0.002 | [2] 0.021 | [3] -0.001 | [4] 0.076 | [5] 0.181

USP34 (UniProt Q70CQ2)
inactive: [1] -0.002 | [2] -0.015 | [3] 0 | [4] -0.004 | [5] 0.073

WRB (UniProt O00258)
Chain of UniProt O00258 (O00258 whole entry, looked up): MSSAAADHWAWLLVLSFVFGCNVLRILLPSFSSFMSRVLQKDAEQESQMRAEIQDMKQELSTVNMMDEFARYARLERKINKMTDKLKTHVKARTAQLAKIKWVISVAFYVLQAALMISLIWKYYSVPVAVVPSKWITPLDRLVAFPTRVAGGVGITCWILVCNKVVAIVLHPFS
inactive: [1] 0.018 | [2] -0.021 | [3] -0.029 | [4] 0 | [5] -0.191

UTP3 (UniProt Q9NQZ2)
Chain of UniProt Q9NQZ2 (Q9NQZ2 whole entry, looked up): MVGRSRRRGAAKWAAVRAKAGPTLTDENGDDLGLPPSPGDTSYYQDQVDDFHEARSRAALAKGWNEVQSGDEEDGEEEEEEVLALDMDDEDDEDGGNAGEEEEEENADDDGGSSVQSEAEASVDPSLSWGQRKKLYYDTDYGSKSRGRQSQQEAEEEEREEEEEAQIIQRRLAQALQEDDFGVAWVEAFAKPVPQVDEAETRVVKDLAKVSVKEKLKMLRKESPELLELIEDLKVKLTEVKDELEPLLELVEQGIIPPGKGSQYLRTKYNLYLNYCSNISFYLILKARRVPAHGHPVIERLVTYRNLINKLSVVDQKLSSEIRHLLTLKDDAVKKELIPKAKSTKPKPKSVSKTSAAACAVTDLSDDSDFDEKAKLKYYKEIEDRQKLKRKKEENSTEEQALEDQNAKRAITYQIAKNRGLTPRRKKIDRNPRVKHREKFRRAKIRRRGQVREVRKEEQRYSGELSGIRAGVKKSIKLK
inactive: [1] -0.009 | [2] -0.035 | [3] 0.076 | [4] -0.158 | [5] 0.018

XAB2 (UniProt Q9HCS7)
inactive: [1] -0.009 | [2] 0.05 | [3] 0 | [4] -0.018 | [5] 0.035

ZMYM1 (UniProt Q5SVZ6)
inactive: [1] 0.009 | [2] 0.099 | [3] -0.012 | [4] 0 | [5] -0.2

VPS13C (UniProt Q709C8)
inactive: [1] -0.111 | [2] -0.002 | [3] 0.061 | [4] 0.018 | [5] 0.008

USP8 (UniProt P40818)
inactive: [1] -0.018 | [2] 0.016 | [3] 0.01 | [4] 0.009 | [5] 0.036

ZNF217 (UniProt O75362)
inactive: [1] -0.037 | [2] 0.075 | [3] 0.129 | [4] 0.053 | [5] 0

VPS33A (UniProt Q96AX1)
Chain of UniProt Q96AX1 (Q96AX1 whole entry, looked up): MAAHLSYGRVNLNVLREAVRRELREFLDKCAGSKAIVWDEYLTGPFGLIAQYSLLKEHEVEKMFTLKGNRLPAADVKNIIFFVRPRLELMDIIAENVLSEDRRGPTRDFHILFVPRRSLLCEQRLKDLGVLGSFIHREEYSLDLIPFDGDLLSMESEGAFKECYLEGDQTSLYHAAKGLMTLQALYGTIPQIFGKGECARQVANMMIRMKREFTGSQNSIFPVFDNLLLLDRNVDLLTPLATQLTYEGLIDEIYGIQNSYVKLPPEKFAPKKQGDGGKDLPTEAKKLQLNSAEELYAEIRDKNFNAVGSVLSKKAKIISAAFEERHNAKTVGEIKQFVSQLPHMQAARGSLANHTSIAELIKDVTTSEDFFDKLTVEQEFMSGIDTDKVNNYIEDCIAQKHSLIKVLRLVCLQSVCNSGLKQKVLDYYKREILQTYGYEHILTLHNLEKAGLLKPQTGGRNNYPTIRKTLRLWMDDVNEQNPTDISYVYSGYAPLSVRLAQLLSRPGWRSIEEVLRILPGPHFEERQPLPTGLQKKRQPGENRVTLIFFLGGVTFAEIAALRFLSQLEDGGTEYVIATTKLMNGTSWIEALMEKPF
inactive: [1] 0 | [2] 0.017 | [3] 0.014 | [4] -0.013 | [5] -0.01

YEATS4 (UniProt O95619)
Chain of UniProt O95619 (O95619 whole entry, looked up): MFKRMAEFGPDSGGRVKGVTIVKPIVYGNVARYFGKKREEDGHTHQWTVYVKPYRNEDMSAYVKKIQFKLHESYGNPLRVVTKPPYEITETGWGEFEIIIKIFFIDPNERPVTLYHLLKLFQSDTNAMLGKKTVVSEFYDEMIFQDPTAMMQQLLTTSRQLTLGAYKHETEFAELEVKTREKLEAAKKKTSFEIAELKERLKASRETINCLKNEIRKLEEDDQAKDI
inactive: [1] -0.014 | [2] 0.05 | [3] -0.029 | [4] 0.046 | [5] 0.25

ZHX1 (UniProt Q9UKY1)
inactive: [1] 0.016 | [2] 0.036 | [3] 0.022 | [4] -0.224 | [5] -0.22

ZMYND8 isoform 19 (UniProt Q9ULU4)
inactive: [1] -0.006 | [2] -0.011 | [3] 0.055 | [4] 0.011 | [5] -0.026

VANGL1 (UniProt Q8TAA9)
inactive: [1] 0.064 | [2] 0.088 | [3] -0.055 | [4] -0.004 | [5] -0.076

ZMYM4 (UniProt Q5VZL5)
Chain of UniProt Q5VZL5 (Q5VZL5 whole entry, looked up): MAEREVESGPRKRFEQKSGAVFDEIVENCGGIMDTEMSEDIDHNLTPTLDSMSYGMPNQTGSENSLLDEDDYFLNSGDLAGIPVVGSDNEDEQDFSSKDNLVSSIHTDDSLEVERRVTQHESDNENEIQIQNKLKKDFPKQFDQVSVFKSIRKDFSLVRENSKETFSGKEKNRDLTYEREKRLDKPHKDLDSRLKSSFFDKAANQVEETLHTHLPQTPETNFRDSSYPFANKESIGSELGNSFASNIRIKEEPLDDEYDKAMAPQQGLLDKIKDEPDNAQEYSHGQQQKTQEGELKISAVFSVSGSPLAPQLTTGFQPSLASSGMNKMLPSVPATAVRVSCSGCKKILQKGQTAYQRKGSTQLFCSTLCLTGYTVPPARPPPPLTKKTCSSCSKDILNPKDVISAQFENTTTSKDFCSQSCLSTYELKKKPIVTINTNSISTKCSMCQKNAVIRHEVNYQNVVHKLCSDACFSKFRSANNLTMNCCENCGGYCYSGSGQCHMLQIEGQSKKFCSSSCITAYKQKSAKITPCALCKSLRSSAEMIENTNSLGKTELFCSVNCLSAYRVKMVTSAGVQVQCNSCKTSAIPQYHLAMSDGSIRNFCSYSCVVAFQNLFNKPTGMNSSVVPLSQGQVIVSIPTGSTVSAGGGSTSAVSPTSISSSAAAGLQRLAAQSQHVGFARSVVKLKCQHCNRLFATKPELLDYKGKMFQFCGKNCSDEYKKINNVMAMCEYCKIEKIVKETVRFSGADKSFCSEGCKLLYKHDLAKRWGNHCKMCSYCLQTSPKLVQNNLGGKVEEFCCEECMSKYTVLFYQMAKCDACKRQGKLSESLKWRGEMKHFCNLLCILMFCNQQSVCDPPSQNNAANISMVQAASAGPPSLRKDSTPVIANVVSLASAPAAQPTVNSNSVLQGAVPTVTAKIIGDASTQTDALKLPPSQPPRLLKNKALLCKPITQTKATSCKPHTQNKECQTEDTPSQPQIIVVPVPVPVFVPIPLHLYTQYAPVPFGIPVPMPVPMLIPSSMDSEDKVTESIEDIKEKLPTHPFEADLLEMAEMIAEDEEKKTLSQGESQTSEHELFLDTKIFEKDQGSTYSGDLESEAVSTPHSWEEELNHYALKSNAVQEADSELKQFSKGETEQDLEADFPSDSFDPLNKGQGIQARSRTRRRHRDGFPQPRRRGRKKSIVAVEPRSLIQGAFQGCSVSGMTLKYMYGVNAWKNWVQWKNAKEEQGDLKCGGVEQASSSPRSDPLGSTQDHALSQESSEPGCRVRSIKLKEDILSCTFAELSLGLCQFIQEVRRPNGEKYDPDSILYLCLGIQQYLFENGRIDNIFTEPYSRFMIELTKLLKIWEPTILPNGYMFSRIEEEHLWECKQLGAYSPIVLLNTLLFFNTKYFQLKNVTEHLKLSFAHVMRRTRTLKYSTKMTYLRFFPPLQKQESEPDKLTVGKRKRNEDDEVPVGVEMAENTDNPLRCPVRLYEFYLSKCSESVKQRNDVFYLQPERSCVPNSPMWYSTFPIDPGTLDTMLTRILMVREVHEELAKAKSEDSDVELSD
inactive: [1] 0.133 | [2] -0.081 | [3] -0.054 | [4] -0.023 | [5] 0.011

UQCRC2 (UniProt P22695)
inactive: [1] 0.003 | [2] 0.037 | [3] -0.007 | [4] 0.006 | [5] -0.015

YLPM1 (UniProt P49750)
inactive: [1] -0.029 | [2] -0.04 | [3] 0.034 | [4] 0.005 | [5] 0.05

WDR45 isoform 2 (UniProt Q9Y484)
inactive: [1] -0.024 | [2] 0.061 | [3] 0.073 | [4] -0.018 | [5] -0.014

WDCP (UniProt Q9H6R7)
Chain of UniProt Q9H6R7 (Q9H6R7 whole entry, looked up): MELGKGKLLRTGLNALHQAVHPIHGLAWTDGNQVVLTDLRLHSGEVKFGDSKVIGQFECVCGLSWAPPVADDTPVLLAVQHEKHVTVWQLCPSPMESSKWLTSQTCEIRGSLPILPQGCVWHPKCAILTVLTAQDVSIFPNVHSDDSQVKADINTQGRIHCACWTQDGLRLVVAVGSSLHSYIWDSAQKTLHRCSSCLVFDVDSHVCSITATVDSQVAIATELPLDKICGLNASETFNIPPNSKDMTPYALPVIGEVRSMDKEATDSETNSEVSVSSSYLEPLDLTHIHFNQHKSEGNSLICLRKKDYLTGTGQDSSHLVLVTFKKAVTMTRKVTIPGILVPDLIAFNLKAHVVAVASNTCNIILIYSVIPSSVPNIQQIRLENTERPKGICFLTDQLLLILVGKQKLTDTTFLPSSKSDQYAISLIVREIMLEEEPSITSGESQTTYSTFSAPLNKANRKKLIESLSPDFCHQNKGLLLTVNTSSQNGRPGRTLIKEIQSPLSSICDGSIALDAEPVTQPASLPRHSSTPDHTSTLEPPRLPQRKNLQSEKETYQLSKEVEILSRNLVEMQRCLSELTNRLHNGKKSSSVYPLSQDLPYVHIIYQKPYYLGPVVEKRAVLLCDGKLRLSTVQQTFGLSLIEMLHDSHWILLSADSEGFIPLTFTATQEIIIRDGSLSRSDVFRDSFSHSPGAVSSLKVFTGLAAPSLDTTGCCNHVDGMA
inactive: [1] 0.023 | [2] 0.068 | [3] -0.04 | [4] 0.049 | [5] 0.025

VAMP2 (UniProt P63027)
inactive: [1] -0.045 | [2] -0.053 | [3] -0.024 | [4] 0.014 | [5] 0.081

USP48 isoform 8 (UniProt Q86UV5)
Chain of UniProt Q86UV5 (Q86UV5 whole entry, looked up): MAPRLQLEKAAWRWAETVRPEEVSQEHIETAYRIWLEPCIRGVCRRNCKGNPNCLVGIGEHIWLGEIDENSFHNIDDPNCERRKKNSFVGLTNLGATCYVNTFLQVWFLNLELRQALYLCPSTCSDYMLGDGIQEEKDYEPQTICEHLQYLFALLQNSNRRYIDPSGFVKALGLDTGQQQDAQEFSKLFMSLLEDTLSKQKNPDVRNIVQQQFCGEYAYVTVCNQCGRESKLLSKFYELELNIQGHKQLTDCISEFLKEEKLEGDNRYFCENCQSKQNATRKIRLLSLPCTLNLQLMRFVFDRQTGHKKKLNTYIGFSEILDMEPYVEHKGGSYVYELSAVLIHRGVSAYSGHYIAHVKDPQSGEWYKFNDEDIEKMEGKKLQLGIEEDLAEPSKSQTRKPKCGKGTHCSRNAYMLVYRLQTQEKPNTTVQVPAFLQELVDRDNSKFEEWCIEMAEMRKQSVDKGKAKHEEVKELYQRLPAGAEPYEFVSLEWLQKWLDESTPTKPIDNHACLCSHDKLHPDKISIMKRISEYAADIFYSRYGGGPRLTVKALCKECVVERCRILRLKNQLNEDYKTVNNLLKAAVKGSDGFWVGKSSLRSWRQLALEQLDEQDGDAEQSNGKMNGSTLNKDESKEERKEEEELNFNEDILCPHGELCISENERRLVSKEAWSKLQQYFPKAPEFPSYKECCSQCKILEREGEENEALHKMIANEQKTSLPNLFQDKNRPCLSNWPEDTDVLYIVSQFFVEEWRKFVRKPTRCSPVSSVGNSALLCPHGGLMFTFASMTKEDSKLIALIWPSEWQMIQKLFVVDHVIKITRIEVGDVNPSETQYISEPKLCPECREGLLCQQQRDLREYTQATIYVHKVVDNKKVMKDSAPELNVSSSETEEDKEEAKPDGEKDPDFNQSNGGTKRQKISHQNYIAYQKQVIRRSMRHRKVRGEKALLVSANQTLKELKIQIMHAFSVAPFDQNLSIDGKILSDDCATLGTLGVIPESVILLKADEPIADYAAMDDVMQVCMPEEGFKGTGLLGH
inactive: [1] 0.006 | [2] -0.016 | [3] 0.015 | [4] 0.003 | [5] 0.035

ZNHIT6 (UniProt Q9NWK9)
inactive: [1] 0.106 | [2] -0.063 | [3] 0.013 | [4] 0.089 | [5] 0.008

WRNIP1 (UniProt Q96S55)
inactive: [1] -0.051 | [2] -0.033 | [3] 0.024 | [4] 0.016 | [5] 0.06

Reference: the supplement of paper PMC10849652
